Laboratory results taken from PubChem BioAssay AID1159580 (chemical genetic matrix, 2015).
Screen size: about 5,500 compounds; about 2,000 (36%) were called active. Roughly 18% stayed inconclusive and do not appear here. No stated cut-off is given here; in the data, active means normalized growth mostly below about 0.91 (no sharp cut-off); inconclusive means no clear call, values can overlap the other calls; inactive means mostly above about 0.92. The list shows a part of the results.

Assay: chemical genetic growth profiling, strain panel (AID 1159580);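 further: tested at 20 µM; growth read once vehicle control cultures reached saturation at 30 °C; 1 = growth at the plate median or of vehicle wells; lower values mean less growth of the strain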
Settings: growth OD

Measured: normalized growth

C1CNCCN1
inactive: S. cerevisiae deletion strains, locus YJR066W, strain TOR1, hits give low values 0.957 | S. cerevisiae deletion strains, locus YJR075W, strain HOC1, hits give low values 1.02 | S. cerevisiae deletion strains, locus YKL009W, strain mrt4, hits give low values 0.989 | S. cerevisiae deletion strains, locus YKL068W, hits give low values 0.999 | S. cerevisiae deletion strains, locus YKL085W, strain MDH1 (second series), hits give low values 1.01 | S. cerevisiae deletion strains, locus YKL085W, strain MDH1, hits give low values 1.01 | S. cerevisiae deletion strains, locus YKL160W, strain elf1, hits give low values 1.02 | S. cerevisiae deletion strains, locus YKL190W, strain CNB1, hits give low values 1 | S. cerevisiae deletion strains, locus YKR001C, strain vps1, hits give low values 1 | S. cerevisiae deletion strains, locus YKR026C, strain gcn3, hits give low values 1.01 | S. cerevisiae deletion strains, locus YKR091W, strain srl3, hits give low values 1.01 | S. cerevisiae deletion strains, locus YLL001W, strain dnm1, hits give low values 1.02 | S. cerevisiae deletion strains, locus YLL026W, hits give low values 1.01 | S. cerevisiae deletion strains, locus YLL041C, strain sdh2, hits give low values 1.02 | S. cerevisiae deletion strains, locus YLR027C, strain aat2, hits give low values 1.01 | S. cerevisiae deletion strains, locus YLR039C, strain RIC1, hits give low values 1.01 | S. cerevisiae deletion strains, locus YLR058C, strain SHM2, hits give low values 1.01 | S. cerevisiae deletion strains, locus YLR102C, strain apc9, hits give low values 0.994 | S. cerevisiae deletion strains, locus YLR113W, strain HOG1, hits give low values 1.02 | S. cerevisiae deletion strains, locus YLR221C, strain rsa3, hits give low values 1.01 | S. cerevisiae deletion strains, locus YLR258W, strain gsy2, hits give low values 1.01 | S. cerevisiae deletion strains, locus YLR262C, strain YPT6 (second series), hits give low values 1.03 | S. cerevisiae deletion strains, locus YLR262C, strain YPT6, hits give low values 1.02 | S. cerevisiae deletion strains, locus YLR268W, strain sec22, hits give low values 0.987 | S. cerevisiae deletion strains, locus YLR320W, strain mms22, hits give low values 1.02 | S. cerevisiae deletion strains, locus YLR330W, strain CHS5, hits give low values 1.01 | S. cerevisiae deletion strains, locus YLR342W, strain FKS1 (second series), hits give low values 1.02 | S. cerevisiae deletion strains, locus YLR342W, strain FKS1, hits give low values 1.02 | S. cerevisiae deletion strains, locus YLR357W, strain rsc2, hits give low values 1.02 | S. cerevisiae deletion strains, locus YLR370C, strain arc18, hits give low values 1.02 | S. cerevisiae deletion strains, locus YLR371W, strain rom2, hits give low values 0.997 | S. cerevisiae deletion strains, locus YLR384C, strain iki3, hits give low values 1.01 | S. cerevisiae deletion strains, locus YLR418C, strain cdc73, hits give low values 0.994 | S. cerevisiae deletion strains, locus YML016C, strain PPZ1, hits give low values 1.02 | S. cerevisiae deletion strains, locus YML032C, strain rad52, hits give low values 0.989 | S. cerevisiae deletion strains, locus YML120C, strain ndi1, hits give low values 1 | S. cerevisiae deletion strains, locus YML124C, strain tub3, hits give low values 0.999 | S. cerevisiae deletion strains, locus YMR058W, strain fet3, hits give low values 1.02 | S. cerevisiae deletion strains, locus YMR078C, strain ctf18, hits give low values 1 | S. cerevisiae deletion strains, locus YMR125W, strain sto1, hits give low values 1.03 | S. cerevisiae deletion strains, locus YMR129W, hits give low values 1.01 | S. cerevisiae deletion strains, locus YMR205C, strain PFK2, hits give low values 1.03 | S. cerevisiae deletion strains, locus YMR223W, strain ubp8, hits give low values 0.987 | S. cerevisiae deletion strains, locus YMR231W, strain pep5, hits give low values 1.02 | S. cerevisiae deletion strains, locus YMR263W, strain SAP30, hits give low values 1.01 | S. cerevisiae deletion strains, locus YMR307W, strain GAS1, hits give low values 1.04 | S. cerevisiae deletion strains, locus YNL067W, strain RPL9B, hits give low values 1.02 | S. cerevisiae deletion strains, locus YNL071W, strain lat1, hits give low values 1.01 | S. cerevisiae deletion strains, locus YNL128W, strain TEP1, hits give low values 1.01 | S. cerevisiae deletion strains, locus YNL153C, strain GIM3, hits give low values 1.02 | S. cerevisiae deletion strains, locus YNL183C, strain NPR1, hits give low values 0.975 | S. cerevisiae deletion strains, locus YNL209W, strain ssb2, hits give low values 1.02 | S. cerevisiae deletion strains, locus YNL233W, strain BNI4, hits give low values 1.01 | S. cerevisiae deletion strains, locus YNL248C, strain rpa49, hits give low values 1.01 | S. cerevisiae deletion strains, locus YNL250W, strain rad50, hits give low values 0.993 | S. cerevisiae deletion strains, locus YNL271C, strain bni1, hits give low values 1 | S. cerevisiae deletion strains, locus YNL298W, strain CLA4, hits give low values 0.985 | S. cerevisiae deletion strains, locus YNL307C, strain MCK1, hits give low values 0.996 | S. cerevisiae deletion strains, locus YNL322C, strain KRE1 (second series), hits give low values 1.02 | S. cerevisiae deletion strains, locus YNL322C, strain KRE1, hits give low values 1.01 | S. cerevisiae deletion strains, locus YNR049C, strain mso1, hits give low values 1.01 | S. cerevisiae deletion strains, locus YNR052C, strain pop2, hits give low values 1.01 | S. cerevisiae deletion strains, locus YOL006C, strain TOP1, hits give low values 1.06 | S. cerevisiae deletion strains, locus YOL012C, strain htz1 1.02 | S. cerevisiae deletion strains, locus YOL147C, strain pex11, hits give low values 0.985 | S. cerevisiae deletion strains, locus YOR001W, strain rrp6, hits give low values 1.01 | S. cerevisiae deletion strains, locus YOR061W, strain CKA2, hits give low values 1.01 | S. cerevisiae deletion strains, locus YOR069W, strain VPS5, hits give low values 1 | S. cerevisiae deletion strains, locus YOR070C, strain gyp1, hits give low values 1.03 | S. cerevisiae deletion strains, locus YOR080W, strain dia2, hits give low values 1.02 | S. cerevisiae deletion strains, locus YOR083W, strain WHI5, hits give low values 1.02 | S. cerevisiae deletion strains, locus YOR106W, strain vam3, hits give low values 1.02 | S. cerevisiae deletion strains, locus YOR136W, strain idh2, hits give low values 0.99 | S. cerevisiae deletion strains, locus YOR144C, strain elg1, hits give low values 1 | S. cerevisiae deletion strains, locus YOR184W, strain ser1, hits give low values 0.981 | S. cerevisiae deletion strains, locus YOR231W, strain MKK1, hits give low values 1.01 | S. cerevisiae deletion strains, locus YOR265W, strain rbl2, hits give low values 1.01 | S. cerevisiae deletion strains, locus YOR270C, strain vph1, hits give low values 1.01 | S. cerevisiae deletion strains, locus YOR290C, strain snf2, hits give low values 0.996 | S. cerevisiae deletion strains, locus YOR316C, strain cot1, hits give low values 0.997 | S. cerevisiae deletion strains, locus YPL051W, strain arl3, hits give low values 1.01 | S. cerevisiae deletion strains, locus YPL055C, strain LGE1, hits give low values 1.03 | S. cerevisiae deletion strains, locus YPL078C, strain atp4, hits give low values 1.01 | S. cerevisiae deletion strains, locus YPL106C, strain sse1, hits give low values 1.01 | S. cerevisiae deletion strains, locus YPL240C, strain hsp82, hits give low values 1.03 | S. cerevisiae deletion strains, locus YPL256C, strain CLN2, hits give low values 0.996 | S. cerevisiae deletion strains, locus YPR119W, strain clb2, hits give low values 0.985 | S. cerevisiae deletion strains, locus YPR141C, strain kar3, hits give low values 0.992 | S. cerevisiae deletion strains, locus YPR163C, strain tif3, hits give low values 0.997 | S. cerevisiae deletion strains, locus YPR167C, strain met16, hits give low values 0.985 | S. cerevisiae deletion strains, strain wtn01, hits give low values 0.993 | S. cerevisiae strains, strain wild type, hits give low values 0.999
